# This is a sample that favours compounds with a hit; in the whole collection about 19% have one here.
# Cycloheximide cs – Cycloheximide Counterscreen for Small Molecule Inhibitors of Shiga Toxin | max response, % | AID 2314, 2010 | 300,000 compounds, 12% hits | cell reporter, cycloheximide protein synthesis inhibition counterscreen; in the data active means max response mostly above about 13%, no sharp cut-off; inactive means mostly below about 14%; further: read at 38.3 µM for the half of the compounds with a filed dose; 0% is about no effect
# Pf growth 48h – Primary qHTS for delayed death inhibitors of the malarial parasite plastid, 48 hour incubation; 310,000 compounds, 5.9% hits; P. falciparum luciferase growth in erythrocytes, 48 h; Potency, µM (highest dose often 28.7 µM), inactives show at the top dose activity change, negative = inhibition, usual class: inhibitors; further: potency means the concentration at half of the fitted maximal effect; on the % scale 0 is the no-effect control and ±100 the full control effect
#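 Luciferase-expressing P. falciparum in infected erythrocytes (2% hematocrit, 0.1% parasitemia final) in RPMI 1640/0.5% Albumax were exposed to compound for 48 hours at 37 C, 5% CO2; growth read as luminescence.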
# SARS PLP yeast – qHTS of Yeast-based Assay for SARS-CoV PLP | S. cerevisiae expressing SARS-CoV PLpro, growth rescue | Potency, µM (titrated, usually from 32.9 µM), without a hit: at the top dose activity, positive = growth rescue, actives largely listed as activators | 330,000 compounds, 0.19% hits; calls by dose curve; further: potency means the concentration at half of the fitted maximal effect; 0% is about no effect; nearly all actives have a fitted effect of over 55% in size
# Pf growth 96h – Primary qHTS for delayed death inhibitors of the malarial parasite plastid, 96 hour incubation; P. falciparum luciferase reporter growth, 96 h; Potency, µM (series often up to 28.7 µM), without a hit: at the top dose activity change, negative = inhibition, usual class: inhibitors; 320,000 compounds, 6.9% hits; AID 504834, 2011; further: potency means the concentration at half of the fitted maximal effect; on the % scale 0 is the no-effect control and ±100 the full control effect
#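 Infected RBCs, 2% Hct / 0.05% parasitemia final; luciferase-reporter P. falciparum; cpd 96 h, 37 C, 5% CO2; luciferase detection reagent; luminescence.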
# Shiga toxin inh – A qHTS for Small Molecule Inhibitors of Shiga Toxin; Vero cells, Shiga toxin protein synthesis inhibition reporter; inhibition, % at 38.7 µM; 290,000 compounds, 9.2% hits; AID 2315, 2010; in the data active means inhibition mostly above about 28%, no sharp cut-off; inactive means mostly below about 43%; further: 0% is about no effect
# AMA1-RON2 inh – qHTS for Inhibitors of AMA1-RON; Towards Development of Antimalarial Drug Lead: Primary Screen; Plasmodium falciparum AMA1 (3D7) - RON2 peptide interaction; AlphaScreen AMA1-biotinylated RON2 peptide binding; Potency, µM (top dose mostly 58.2 µM), for the others: at the highest dose activity change, negative = inhibition, usual class: inhibitors; 360,000 compounds, 0.2% hits; AID 720542, 2013;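 further: potency means the concentration at half of the fitted maximal effect; 0% = vehicle wells and -100% = peptide control; nearly all actives have a fitted effect of over 45% in size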
#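 AMA1 (3D7) with his tag at 25 nM final met compounds first, then biotinylated RON2 peptide at 25 nM; detection used donor plus acceptor beads, 10 µg/mL apiece, read by AlphaScreen after 30 min at room temperature.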
# An asterisk follows results filed as active; ? = inconclusive; nt = not tested or not shown; + = active, no number; [ ] = dose if it differs, or a comment. Unless noted, the call rests on the fitted dose curve; in most records, active means well fitted curve in the direction sought with a large enough effect; inconclusive means small, poorly fitted or top-dose-only effect, or another doubt; inactive means no such curve, though single readings can be large; an effect the other way counts as inactive or inconclusive.
SMILES,Cycloheximide cs,Pf growth 48h,SARS PLP yeast,Pf growth 96h,Shiga toxin inh,AMA1-RON2 inh
CCOC(=O)c1ccc2[nH]c3c(c2c1)CCCC3C(=O)OCC (centres undefined),4,0%,-22%,?,20,-13%
CCOc1cc(C(=O)NCCN2C(=O)S/C(=C\c3cccnc3)C2=O)cc(OCC)c1OCC,0,-9%,-1%,-29%,-10,9%
O=C(Nc1ccccc1Cl)Nc1ccccc1Cl,21*,22%,0%,68%,32,15%
CC(NC(c1ccccc1)c1ccccc1)C(=O)N1CCCc2ccccc21 (centres undefined),-3,10µM*,-22%,10µM*,9,-15%[2.32 µM]
CCN(CC)S(=O)(=O)c1ccc(-c2nnco2)cc1,8,-26%,9%,13µM*,-3,12%
Oc1c(Cl)cc(Cl)cc1C=Nc1cc(C(F)(F)F)ccc1N1CCc2ccccc2C1,52*,71%,-9%,-101%,81*,6%
COc1ccccc1C(CC(=O)c1ccccc1)CC(=O)c1ccccc1,14,?,-8%,8%,-18,12%
O=C(NCc1ccccc1)N1CCC(CO)(CCc2ccccc2)CC1,1,0%,-1%,-18%,-14,-2%
CCCCn1ccnc1C(=O)c1cccc(S(=O)(=O)N2CC(C)CC(C)C2)c1 (centres undefined),5,nt,8%,?,25,9%
CCC1Oc2nc(SC)nnc2-c2ccccc2N1C(=O)c1ccccc1 (centres undefined),16*,-18%,-8%,-21%,41,-1%
NS(=O)(=O)c1ccc(NC(=O)COc2ncnc3sccc23)cc1,-4,9%,-1%,54%,-3,-2%
O=C(Nc1ccc2c(c1)OCCO2)C(C1CC1)N1CCN(c2ccc(C(F)(F)F)cn2)CC1 (centres undefined),nt,nt,nt,nt,nt,-21%
CCOc1cc(C(=O)N2CCC(CC3CC(c4ccc(Cl)cc4)=NO3)(C(=O)NCC3CCCCC3)CC2)cc(OCC)c1OCC (centres undefined),-2,0.29µM*,1%,0.23µM*,-4,-8%
CC1CCN(C2=C(NS(=O)(=O)c3ccc(Br)cc3)C(=O)c3ccccc3C2=O)CC1,32*,?,-17%,?,38*,13µM*
O=C(O)CN1C(=O)/C(=C\c2cc(Br)ccc2OCc2ccc(F)cc2)SC1=S,-4,20%,2%,-12%,-7,-8%
C=CCNC(=O)NC(=S)c1ccccc1,23*,18%,-1%,7%,24,-4%
CCCNC(=O)OC[C@H]1O[C@H](CCO/N=C(\C)CCN2CCc3nc(-c4ccccc4)c(-c4ccccc4)cc3C2)C=C[C@@H]1Oc1ccc(OC)cc1,1,5.9µM*,-7%,4.7µM*,34,nt
CC1CCCCN1C(=O)CSc1nnc(-c2c[nH]c3ccccc23)o1 (centres undefined),28*,?,1%,-26%,75,-8%
Cc1ccc(-c2c(C(=O)N(C)Cc3ccccc3)oc(=O)c3ccccc23)cc1,4,?,-47%,4.7µM*,7,-18%
CCc1nc(OCCN(C)C)c2oc3ccccc3c2n1,26*,-31%,2%,8%,29,-3%
CCCNCC(O)Cn1c2ccccc2n2c(=O)cc(C)c(C#N)c12 (centres undefined),1,3.7µM*,-3%,12µM*,-2,9%[2.32 µM]
CSc1ncc(F)c(N(CCO)CCO)n1,-4,-4%,-1%,49%,-16,3%
COc1ccc(CNC(=O)c2cccc(-c3ccc(C)c4ccccc34)n2)cc1,5,-12%,3%,?,-14,-10%
O=C(NCCOc1ccccc1)C1C(=O)Nc2ccccc2C(=O)N1C1CCCCC1 (centres undefined),nt,nt,nt,nt,nt,-4%
O=C(CCOc1ccccc1)Nc1ccc(Br)cc1,38*,0%,-2%,?,57*,2%
O=C(Nc1cnccn1)Nc1ccccc1Cl,12,41%,2%,42%,62,1%
COC(=O)c1c(NC(=O)COC(=O)Cn2cnc3ccccc32)sc2c1CCCC2,1,19%,-15%,58%,1,-3%
C=CCc1cccc(/C=N/n2cnnc2)c1O,-3,44%,-7%,?,-4,35%

# Compound activity deposited in PubChem by National Center for Advancing Translational Sciences (NCATS).
